# Laboratory results reported in PubChem BioAssay (NCATS).
# Calls of active or inactive are those of the source. The call rests on the fitted dose curve; in most records, active means well fitted curve in the direction sought with a large enough effect; inconclusive means small, poorly fitted or top-dose-only effect, or effect the other way, or another doubt; inactive means no such curve, though single readings can be large or run the other way.
# Test: qHTS for inhibitors of adenylyl cyclases using a fission yeast platform: a pilot screen against the NCATS LOPAC library (AID 1347410)
# Details: S. pombe CHP2027, fbp1-GFP fluorescence, 18 h; series mostly up to 57.5 µM
# From the text: PI: Charles S. Hoffman Ph.D
# Boston College, 140 Commonwealth Ave., Chestnut Hill, MA
# Assay Development and Screening Technology Laboratory (ADST)
# National Center for Advancing Translational Sciences (NCATS), Rockville, MD
# National Institute of Health (NIH), Bethesda, Maryland
# The fission yeast Schizosaccharomyces pombe uses a cAMP signaling pathway to link glucose-sensing to Protein Kinase A activity in order to regulate cell growth, sexual development, gluconeogenesis, and exit from stationary phase. Here, we describe the successful functional expression of all ten mammalian adenylyl cyclase (AC) genes, along with the human GNAS G-alpha gene in this organism. By measuring expression of a PKA-repressed fbp1-GFP reporter together with direct measurements of intracellular cAMP levels, one can detect both basal AC activity from all ten AC genes as well as GNAS-stimulated activity from eight of the nine transmembrane ACs (tmACs; AC2-AC9).
# Further confirmation and validation of active compounds lead to the identification of diphenyleneiodonium chloride (DPI) as an inhibitor of basal AC activity. This fluorescence based fbp1-GFP-GNAS screening technology could facilitate the development of therapeutic compounds that target GNAS or the ACs, an area in which there is significant unmet need.
# The gain-of-signal output is not substantially affected by cytotoxic compounds within the library.
# Getz RA, et al., A fission yeast platform for heterologous expression of mammalian adenylyl cyclases and high throughput screening, Cellular Signaling, 2019, 60: 114-121. doi.org/10.1016/j.cellsig.2019.04.010.
# PROTOCOL TABLE (as described by Inglese J, Shamu CE and Guy RK. 2007)
# SEQUENCE No. (e.g., 1, 2, 3, etc.); […] (e.g., Cells, Incubation, Reagent, etc.); VALUE; DESCRIPTION.
# 1; Dispense growth medium; 2 uL; black, clear bottom, low base, 1536-well Aurora assay plate.
# 2; Compounds and control; 23 nL; Kalypsis pin tool (Wako USA) equipped with a 1536-well pin head to transfer to the assay plates.
# 3; Dispense yeast cells; 2 uL; CHP2027 cells.
# 4; Incubation; 18 hours (dark at 30C); Non-humidified microbial incubator.
# 5; Detector; 425V; Fluorescence; laser scanning cytometry.
# NOTES (numbers refer to Sequence numbers above)
# 1. S. pombe growth medium EMM containing histidine, lysine, and uracil was initially dispensed into the assay plate to avoid yeast contamination using a Multidrop Combi dispenser (Thermo Fisher Scientific).
# 2. 10 mM stock solution of DPI (Sigma-Aldrich D2926) dissolved in DMSO was used as a 16-point dose response positive control, while 1.11 mM DPI stock solution was used as a single point max response positive control. Solvent DMSO was used as the negative control. Control DPI was transferred as a single-dose (column 3; rows 1-32; 1.11 mM stock), and multi-dose (column 4; rows 1-32; 10mM stock; 1:1.5 dilution; 16pnt titration) positive controls. Vehicle control DMSO was pinned into column 1-2, rows 1-32. Lopac compounds were pinned into columns 5-48 resulting to a final concentration range 57 µM to 78.4 nMControl DPI stock (10 mM) was prepared by dissolving 10 mg in 3.18 mL DMSO; while 1.11 mM DPI stock was prepared by mixing 100 uL of 10 mM DPI with 800 uL DMSO. To create the control plates, we initially start with a 384-well compound working plate. With a repeater pipette, (a.) 16 uL/well of 1.11 mM DPI was added to column 3; (b.) 16 uL/well of DMSO was added into rows 2-16 of column 4; (c.) 50 uL/well of DPI added to rows 1 and 2 of column 4; (d.) 32 uL serial dilution (two-thirds-fold) from rows 2 to 16 of column 4 with manual pipette. From the 384-well compound working plate, 7 uL of respective control compound was transferred to respective columns of the 1536-well compound plate using a multichannel pipette.
# 3. S. pombe CHP2027 (AC9-GNAS-PDE4D2) expressing fbp1-GFP cells were grown at 30C in EMM medium containing histidine, lysine, and uracil. […]
row,SMILES,outcome
1,C[N+]1(C)CCc2cc3c(cc2[C@H]1[C@@H]1OC(=O)c2c1ccc1c2OCO1)OCO3,inactive
2,Nc1ccc(CCN2CCN(c3cccc(C(F)(F)F)c3)CC2)cc1,inactive
3,CN1CCc2cc(O)cc3c2[C@H]1Cc1ccc(O)c(O)c1-3,inactive
4,CCN1C[C@@]2(COC)C3[C@@H](OC)C4[C@@H]1C3([C@@H]1C[C@]3(O)[C@H](OC(=O)c5ccccc5)[C@@H]1[C@]4(OC(C)=O)[C@@H](O)[C@@H]3OC)[C@H](OC)C[C@H]2O,inactive
5,Cc1cc([C@@H]2CCCN2C)on1,inactive
6,CC(=O)NBr,inactive
7,CC(N)[C@H](O)c1ccc(O)c(O)c1 (stereo not given in full),inactive
8,O=S1(=O)N(CCN2CC=C(c3c[nH]c4cc(F)ccc34)CC2)c2cccc3c2N1CCC3,inactive
9,c1ccc2cc(CC3=NCCN3)ccc2c1,inactive
10,Clc1cc(I)cc(Cl)c1NC1=NCCN1,inactive
11,NC(C(=O)O)c1cc(=O)[nH]o1 (stereo not given),inactive
12,N#C/C(=C/c1ccc(O)c(O)c1)C(N)=S,inactive
13,CN1CCc2cccc(Cl)c2CC1,inactive
14,C[N+]1(C)CCOC(O)(c2ccc(-c3ccc(C4(O)C[N+](C)(C)CCO4)cc3)cc2)C1 (stereo not given),inactive
15,Ic1ccccc1CNC1C2CCN(CC2)C1C(c1ccccc1)c1ccccc1 (stereo not given),inactive
16,COC(=O)N1CCN(C(=O)Cc2ccc(Cl)c(Cl)c2)C(CN2CCCC2)C1 (stereo not given),inactive
17,CC(Cc1ccc(OCC(=O)O)cc1)NCC(O)c1cccc(Cl)c1 (stereo not given),inactive
18,COc1ccc(OC)c(C(O)C(C)N)c1 (stereo not given),inactive
19,Nc1cc2c(ncn2CCOCP(=O)(O)O)c(=O)[nH]1,inactive
20,CCCN1CCc2cccc3c2[C@H]1Cc1ccc(O)c(O)c1-3,inactive

row,SMILES,outcome
1,CN1CC[C@@]2(C)c3cc(O)ccc3N(C)C12 (stereo not given in full),inactive
2,CN(C(=O)Cc1ccc(Cl)c(Cl)c1)C(CN1CCCC1)c1cccc(OCC(=O)O)c1 (stereo not given),inactive
3,O=C1/C(=C/c2ccccc2)C[C@@]2(O)[C@H]3Cc4ccc(O)c5c4[C@@]2(CCN3CC2CC2)[C@H]1O5,inactive
4,[Cl-].[Cl][Pt].[NH2-].[NH2-].c1ccncc1,inactive
5,O=[N+]([O-])c1ccc2nc(N3CCNCC3)ccc2c1,inactive
6,Clc1ccc(N2CC3CCC(C2)N3)nn1,inactive
7,NC(=O)c1cc(N2CC2)c([N+](=O)[O-])cc1[N+](=O)[O-],inactive
8,N[C@@H](Cn1oc(=O)[nH]c1=O)C(=O)O,inactive
9,C[N+](C)(C)CC#CCN1CCCC1=O,inactive
10,COc1ccc2[nH]cc(CCN)c2c1,inactive
11,CN1CCC[C@@H]1Cc1c[nH]c2ccc(Nc3ncccc3[N+](=O)[O-])cc12,inactive
12,CC(C)(C)OC(=O)NC1[C@H]2CNC[C@@H]12 (stereo not given in full),inactive
13,Oc1ccc2c3c1O[C@H]1c4[nH]c5ccccc5c4C[C@@]4(O)C(C2)N(CC2CC2)CCC314 (stereo not given in full),inactive
14,CC12NC(Cc3ccccc31)c1ccccc12 (stereo not given),inactive
15,CCn1cnc2c(Nc3cccc(Cl)c3)nc(N[C@@H]3CCCC[C@@H]3N)nc21,inactive
16,CCCN(CCC)[C@@H]1CCc2cccc(O)c2C1,inactive
17,CC(N)Cc1c[nH]c2ccc(O)cc12 (stereo not given),inactive
18,O=C(NC1CN2CCC1CC2)c1cc2ccoc2cn1 (stereo not given),inactive
19,N#CCCN,inactive
20,CCNC(=O)[C@H]1O[C@@H](n2cnc3c(N)ncnc32)[C@H](O)[C@@H]1O,inactive
